Assay results published in PubChem BioAssay AID1508600 (Functional Genomics Laboratory (NCATS/FGL), 2020).
Screen size: about 53,000 sequences; about 3,700 (7%) were called active. The entries come from a sample that favours actives as a whole. Unmarked numbers belong to inactive results.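 The calls were made as follows: active = gene knockdowns whose robust z-score for IL-1 alpha signal is at least 2 or at most -2, so actives lie on both sides; inactive = the rest.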

Assay: Components of the Cytosolic LPS Sensing Pathway: Gene Identification via Genome-wide siRNA Screen;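 also: robust z of the log signal after scaling to non-targeting control siRNA wells of the plate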
Conditions: RAW264.7 macrophages, IL-1a HTRF, actives lie on both sides, screened at 100 nM (by protocol), cells primed 5 h with Pam3CSK4 first
Summary of the method: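 Using IL-1a HTRF as read-out, the screen measured release from RAW264.7 cells after 48h siRNA knockdown (100 nM), 5 h Pam3CSK4 priming and 24 h cytosolic LipidA. Values were expressed relative to negative-control wells as robust z-scores.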

Row | Sequence | z-score
1 | CCUUGUACCCAGUAAAGUCTT against Mab21l4 | 0.586
2 | ACAUACCAGUCUCUGUACCTT against Pigu | -1.56
3 | GGAAAAUACAGCGCGAAUUTT against Nexn | 1.4
4 | CCGAGUGGUUAGCUACCAGTT against Ccl24 | 2.4 (active)
5 | GCUCAUCUCCUUGAAUUCATT against Agbl5 | 0.31
6 | CCAGGUUGAUGAUUUCAACTT against Tbcc | -1.43
7 | GGAAAAAGAUAGAACCAGATT against Larp1b | -0.177
8 | GCCUUAGGAAAUUCUCAAUTT against Rbm12b2 | 0.334
9 | GGAAAAUUGAUAGCAAGCUTT against Fbxw15 | 1.9
10 | CCCAAUAUGUUAGACCCUGTT against Slc16a8 | 0.448
11 | GGUCAAGUCAGUAACUGCATT against Olfr10 | 0.747
12 | GGCUGAUCUCUUUUGCCAGTT against Reg2 | 0.00409
13 | GCAGGCUAUGUUCUGGAAUTT against Zfp212 | 2.34 (active)
14 | GGAGAGCAGUGAUAACCAGTT against Cracd | 2.06 (active)
15 | GGAACCGCUGAUGCUUAAGTT against Ctsl | -0.726
16 | GGAUGAAAGUUGUAUGUAUTT against Ctsk | -0.606
17 | CCCAGGGAGAAUUGACUUGTT against Sertad1 | 0.0114
18 | CCUCUGAGUGGAACACCUATT against Sfr1 | -3.54 (active)
19 | GGCAGAGUAUGAGUUUGACTT against Camk1 | 0.699
20 | GGAAUUUAAGGUGUUCACATT against Lcn3 | -0.197
21 | GCUUGUAUGAGAUUACCUATT against Ttc1 | 1.19
22 | GGUUCAGACAACUCAGUGGTT against Pbx1 | 0.813

Row | Sequence | z-score
23 | CCAGCAUCUACUGUCUGACTT against Sstr1 | 4.2 (active)
24 | GGCUGGCUAUAAGAAAAAATT against Mrpl35 | -0.646
25 | GCAUUAGUCAUUGUUAACGTT against Hsd17b4 | 0.653
26 | GGUUCACAUGUACAUUAAATT against Cracd | -0.156
27 | GCAUGUUGUCGACACAUGCTT against Bcl6 | 2.39 (active)
28 | CCACAUAUAUCAACAAGCUTT against Olfr916 | -0.257
29 | CCAGAUAAGCCUCAUCAAUTT against Scn5a | -0.163
30 | GGCACUUCAAGGAGUUUUUTT against Lig4 | 3.25 (active)
31 | GCCUGAUCUACUGUGGUCCTT against Olfr1347 | -0.167
32 | GGUAGAAUACCUUCAGAUUTT against Ercc4 | 2.81 (active)
33 | GGAGAGCUGCAUCAAAAAGTT against Prdm16 | 0.545
34 | GGAGUUGUCUACCAAAGUUTT against Reep5 | 0.609
35 | GGAAGAGCUGCUGAAUUCATT against Mthfd2 | 0.052
36 | CCUGCUCAACGGAGACCAUTT against Hmx3 | 3.47 (active)
37 | CGUAAGAUCAACGAGAGAUTT against Ncaph2 | -0.756
38 | GCUGUUUUGAGGAGCCUUCTT against Zfp410 | -0.962
39 | GGUGGUUUGUGUUACAUUUTT against Ifnar2 | 2.38 (active)
40 | CCAGUUACUAGUAAUACUCTT against Mcm3ap | -0.0482
41 | GGACCCAAGAAGUUUUAUUTT against Zbbx | 1.3
42 | GCUAAGUCGGAUGAUAGAATT against Ttc16 | -0.742
43 | GGACGUGCUUACAUUGUACTT against Pcdhb9 | -0.212
44 | GGCAGAUGUAUGAAAUCUUTT against Fancc | -0.196

Row | Sequence | z-score
45 | GGUAGAGAGCUCAACAGGGTT against Klrb1c | 0.287
46 | CCACAGUCUAUUCAAACUUTT against Ncapd3 | -1.12
47 | GGAUGUGGAAUCAUGCUAUTT against Tnpo3 | 2.41 (active)
48 | GGAGUCCGCUCAGAAUUUGTT against Lhpp | -0.194
49 | GGGCAAGUAUGGCUAUGUGTT against Pram1 | -0.178
50 | GGAACUCCUGGAGCAGAACTT against Tbc1d10b | -2.52 (active)
51 | GGCUGGUUUAUUUGUGGACTT against Cemip2 | 0.574
52 | GGAGCAAGAUGAAGAAGAGTT against Ticam2 | -2.26 (active)
53 | GGACAUUGACCUGUUCGGCTT against Eef1d | 0.952
54 | GGAUACAUUAAGGUGCAAGTT against Aldh1a7 | 0.819
55 | GCCAUGACCAUCUUUCUCUTT against Olfr1413 | -3.03 (active)
56 | GGUACCAGGUAUCUUCAUUTT against Pard6g | 2.95 (active)
57 | CGGCUCCAGGCAAAUAUGGTT against Ezh1 | -1.64
58 | GCUCGUUGCAUAAAAAGAGTT against Creg2 | -0.286
59 | GGCAGAGCUAGAUCAAAUUTT against Retreg1 | 3.58 (active)
60 | GCGAGUUGUUUCCAUAGUUTT against Gpr22 | -0.388
61 | GGAUGUGACGCACACAUGUTT against Cdip1 | 1.11
62 | GGAAAUGAUACAUUUGUGATT against Mre11a | -0.256
63 | GCAAGUGAGUUAGCAGUCATT against Atp2c1 | -2.23 (active)
64 | GGGAUUGUGUGAAUCAUACTT against Tmem230 | -1.27
65 | CCUUGUACACGGAUUGAAUTT against Itga6 | -0.192
66 | CCGAAAAGUGUGGCGAGAATT against Arid3c | -0.285

Row | Sequence | z-score
67 | GGCUCUGGCAGAAAUGGAUTT against Pex26 | -0.0204
68 | UAGAAUUGAUUGAGGACUCTT against Ly6c1 | 0.602
69 | GGAACAGAAAACCAUAUAATT against Snx29 | -2.54 (active)
70 | CCUUGCACGACAUUUUACUTT against Idnk | 0.313
71 | GGAAUUAAGAAGACAAUUCTT against Emc2 | -1.22
72 | GCAUACUUAGGAUACACGCTT against A830005F24Rik | -0.647
73 | GCAUGUGAAAUCUAGAUCATT against Cks1b | -0.0851
74 | CCUACUUCCGAGGUUUCUUTT against Ifnz | -0.493
75 | GGGCUAAGUACCAAACUCATT against Ly6e | -1.71
76 | GGUUCAAAUGUUGCAUAGUTT against Klrc2 | 0.597
77 | GCCAAAAGGAGGACAUACCTT against Mylk3 | 1.08
78 | GGAUGUCUACUGGAAUGUUTT against Pigv | -1.16
79 | GGAGGAAAUGAUGAUUUUCTT against Kbtbd2 | 0.283
80 | GGAGAUGAAAAGAGAAAUCTT against Cct6b | 2.41 (active)
81 | CCUGAGAUUGGGAAAUUCUTT against Engase | 2.02 (active)
82 | GGACUAGAAGAUCUACACUTT against Olfr67 | -0.921
83 | GCCAACUACGUAUAUACAUTT against 4921511C20Rik | 2.41 (active)
84 | GGACCUUGUACCCAUUCCUTT against Prr5 | 1.01
85 | GGGAAAGGAUUUUUACAUUTT against Ctdsp1 | 1.83
86 | GGUGGAGUUUCUCAAAAGCTT against Kcnc3 | 0.0264
87 | CGAGAAAAUGGAUUCUACCTT against Atp10d | 0.314
88 | GACAUUUGUAUGCAGUCAUTT against Vmn1r193 | -2.65 (active)

Row | Sequence | z-score
89 | GGUGGAGAUCCGAAAGCAUTT against Ltk | 0.597
90 | GGGCAUAGACAGUACCAGUTT against Clec2m | -2.04 (active)
91 | GGUUUAUACUCAUAACCUGTT against Kifbp | 2.03 (active)
92 | GGAGAAAUCAAGCAAAGAUTT against Soat1 | -0.0846
93 | GGAAUGGUAUCAGACUUCUTT against Tarm1 | 1.54
94 | GCUGUAACCAACAUACCUCTT against Inka1 | -0.91
95 | GGGUAAUAGACCAUUUCUUTT against Olfr124 | 0.255
96 | UACCAGAAGUACCUGUCCCTT against Lbx1 | 3.33 (active)
97 | GGAAAAUCAACAGCAUCAATT against Olfr661 | -0.642
98 | CCUGUCUGUUUGAGGACGUTT against Adora2a | -0.701
99 | CCCUGACCUUCAGAUUGUGTT against Olfr788 | 0.14
100 | GGUAUAUGGACUGGUGGAUTT against Hrh2 | 0.41
101 | GGAUGACUACAAAUGCAAATT against E230015B07Rik | -0.155
102 | GCAAGCAAUAGAGGAACCUTT against Rnf38 | 0.0643
103 | GAAAGGAAAGCUAGCCAUGTT against Gm5622 | 0.614
104 | GUAUGGAUGUGGAAGCCUCTT against Olfr1417 | -0.77
105 | GGCCAUUGAUCAAGACAAGTT against Glyat | 1.66
106 | GCUUCACGAUUAAAACUAATT against Ltb4r1 | 0
107 | GGUCAAUGAACAGCACCGGTT against Igfbp2 | 0.723
